In the library only some 15% were active in any assay of this set; here they are far more common.
HCMV inh = qHTS Assay for inhibitors of the human cytomegalovirus (HCMV). HFF cells, HCMV-luciferase reporter, 72 h; stronger effect = lower value. activity change, negative = inhibition, % at 57.5 µM. 410,000 compounds, 4.5% hits; in the data active = activity change below about -60%; inconclusive = no clear call, values can overlap the other calls; inactive = above about -39%; also: % is scaled to controls: 0 for no effect and ±100 for the full control effect
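Cell-based, HFFs, 1000 cells/well, 16 h 37C; cpds in DMSO + HCMV-luc, MOI 1 PFU/cell; 72 h 37C; OneGlo luminescence after 5 min RT; norm. to buffer vs Salinomycin 10uM.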
SARS PLpro yeast = qHTS of Yeast-based Assay for SARS-CoV PLP; S. cerevisiae expressing SARS-CoV PLpro, growth rescue; Potency, µM (highest dose often 32.9 µM), for inactives: at the highest dose activity, positive = growth rescue, most hits filed as activators; 330,000 compounds, 0.19% hits; AID 485353, 2010; calls by dose curve; also: potency is read from the fitted curve at half-maximal effect; 0% is about no effect; nearly all actives have a fitted effect of over 55% in size
Pf growth 48h = Primary qHTS for delayed death inhibitors of the malarial parasite plastid, 48 hour incubation | P. falciparum luciferase growth in erythrocytes, 48 h | Potency, µM (top dose mostly 28.7 µM), for the others: at the highest dose activity change, negative = inhibition, actives largely listed as inhibitors | 310,000 compounds, 5.9% hits | AID 504832, 2011; also: potency is read from the fitted curve at half-maximal effect; % is scaled to controls: 0 for no effect and ±100 for the full control effect
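First compound was added to culture medium, then infected red cells at 0.1% parasitemia and 2% hematocrit (final). After incubation at 37 C under 5% CO2, luciferase detection reagent was dispensed and light output recorded.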
Sm TGR inh = qHTS Assay for the Inhibitors of Schistosoma Mansoni Peroxiredoxins; Schistosoma mansoni thioredoxin glutathione reductase (TGR), Q962Y6; purified TGR, DTNB reduction, TNB absorbance 405 nm; Potency, µM (series often up to 114 µM), inactives show at the highest dose activity change, negative = inhibition, actives largely listed as inhibitors; 360,000 compounds, 3% hits; AID 485364, 2010; also: potency is read from the fitted curve at half-maximal effect; % is scaled to controls: 0 for no effect and ±100 for the full control effect; nearly all actives have a fitted effect of over 60% in size
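TGR 20 nM + NADPH 100 uM (dispensed conc.), cpd preinc 15 min RT; start with NADPH (500 uM addition) then DTNB (15 mM addition). Kinetic TNB absorbance, 405 nm filter. Four-parameter Hill fit across titration.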
Pf growth 96h = Primary qHTS for delayed death inhibitors of the malarial parasite plastid, 96 hour incubation | P. falciparum luciferase reporter growth, 96 h | AID 504834, 2011 | Potency, µM (doses to about 28.7 µM), for inactives: at the top dose activity change, negative = inhibition, most hits filed as inhibitors | 320,000 compounds, 6.9% hits; also: potency is read from the fitted curve at half-maximal effect; % is scaled to controls: 0 for no effect and ±100 for the full control effect
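Two-generation exposure (96 h) targets delayed-death phenotype. Reporter parasites carrying integrated firefly luciferase, in red cells at 2% hematocrit and 0.05% parasitemia final, kept at 37 C, 5% CO2; luminescence loss indicates inhibition.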
HCV inhibitor = qHTS Assay for Inhibitors of Hepatitis C Virus (HCV); Potency, µM (titrated, usually from 41.8 µM), for inactives: at the highest dose activity change, negative = inhibition, hits mostly inhibitors; Huh7.5.1 HCVcc-Cre infection, luciferase reporter, 44 h; 340,000 compounds, 3.4% hits; also: potency is read from the fitted curve at half-maximal effect; % is scaled to controls: 0 for no effect and ±100 for the full control effect
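HCVcc-Cre virus at an moi near 0.5 was added right after compound to cells cultured 4 h from seeding (1,000 cells/well). Luciferase activity was determined 44 h later, 15 min after substrate addition at RT.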
Starred values were filed as active, the others as inactive; ? = inconclusive; · = no result given; [ ] = dose if it differs, or a comment. Unless noted, calls follow the shape of the dose curve; as a rule, active = well fitted curve in the direction sought with a large enough effect; inconclusive = small, poorly fitted or top-dose-only effect, or another doubt; inactive = no such curve, though single readings can be large; an effect the other way counts as inactive or inconclusive.

SMILES | HCMV inh | SARS PLpro yeast | Pf growth 48h | Sm TGR inh | Pf growth 96h | HCV inhibitor
O=[N+]([O-])c1cc([N+](=O)[O-])c2nonc2c1Nc1ccccc1O | ? | -9% | ? | 50µM* | 2.3µM* | 0%
CCCCN(C(=O)CSc1cc(C)c2ccc(OC)cc2n1)c1c(N)n(Cc2ccccc2)c(=O)[nH]c1=O | ? | -4% | -16% | 0% | 12µM* | ?
CC(=O)N1CCN(S(=O)(=O)c2cccc(C(=O)N(C)Cc3ccc(C)o3)c2)CC1 | -27 | -1% | ? | 40µM* | 1% | 27%
COc1ccc(-c2cc(C)no2)cc1S(=O)(=O)Nc1ccccc1 | 19 | 0% | ? | 10% | ? | ?
COc1ccc(N2CCN(C(=O)c3cc4c(s3)-c3ccccc3S(=O)(=O)C4)CC2)cc1 | -37 | -2% | -17% | -2% | ? | 10µM*
Cc1ccc(-n2c(=O)c3cccnc3n2CC(=O)Nc2cccc(C)c2C)cc1 | -63* | · | · | 1% | · | ·
O=C(NC1CCCCC1)C(c1ccc2ncccc2c1)N(Cc1ccccc1)C(=O)c1ccc2c(c1)OCCO2 (stereo not given) | -33 | -3% | 13µM* | 8% | 10µM* | ?
COc1ccc(CCNC(=O)c2cc(=O)[nH]c3ccc(S(=O)(=O)N4CCCCC4C)cc23)cc1OC (stereo not given) | -30 | · | · | 1% | · | ·
CCOC(=O)C(CC)Sc1c(CC)cnc2c1c(=O)n(C)c(=O)n2C (stereo not given) | 7 | · | · | -3% | · | ·
COc1ccc([C@H]2C[C@H](O)[C@@H](n3cc(COC(=O)c4ccccc4)nn3)CN2CC2CCCCC2)cc1 | -90* | · | · | · | · | ·
COC(=O)c1nc2nc(C)cc(C(F)(F)F)n2n1 | 58 | 1% | 1% | -29% | 12µM* | 22%
CC(C)Cc1nnc(NC(=O)CN2C(=O)NC3(CCCC3)C2=O)s1 | -26 | -5% | 2% | 1% | 14% | 5%
NC1=NC(c2ccc(Cl)cc2)C(C(=O)c2ccccc2)N1 (stereo not given) | ? | 1% | -13% | 0% | 9% | 36%
OCCNc1nc(Nc2cccc(O)c2)nc2ccccc12 | ? | -1% | 2.3µM* | 8% | 0.1µM* | -14%
O=C(CCN1C(=O)/C(=C/c2ccc(Cl)cc2)SC1=S)Nc1cccc(C(=O)O)c1 | ? | 0% | -9% | -7% | ? | 10%
CC1CCCCC1NCC(=O)Nc1ccccc1-c1ccccc1 (stereo not given) | ? | 18% | ? | -2% | 15µM* | -7%
COc1cc(CN2CCN(c3cc(C)ccc3C)CC2)ccc1O | -73* | 3% | 10µM* | -16% | · | ?
N/C(=N\OC(=O)Nc1ccccc1)c1ncc([N+](=O)[O-])s1 | -32 | -14% | ? | -22% | ? | 13µM*
O=C(CN(c1ccccc1Cl)S(=O)(=O)c1ccccc1)N/N=C/c1ccccc1C(=O)O | -63* | -1% | ? | -1% | ? | 17%
CCC(COC(=O)NC)NC(=O)Oc1cccc(C)c1 (stereo not given) | -9 | -1% | -1% | 9% | ? | 11%
O=C1NC[C@H](CCCCN2C[C@H](Cc3ccccc3)N(CCC3CCCCC3)C(=O)C2=O)N(Cc2ccccc2)C1=O | 8 | · | · | · | · | ·
CCOc1ccccc1OCCOc1ccccc1OC(C)C | 3 | 2% | · | 1% | 27% | -1%
OCCC1CN(Cc2cc3c(cc2Cl)OCO3)CCN1Cc1ccccc1 (stereo not given) | -13 | 0% | ? | -12% | 10µM* | 6%
C/C(=N\Nc1ccc([N+](=O)[O-])cc1)c1ccc(N2CCOCC2)cc1 | 0 | 0% | 2% | 0% | 95% | ?
O=C(OCCCOC(=O)c1ccc([N+](=O)[O-])o1)c1ccc([N+](=O)[O-])o1 | -7 | · | 13µM* | -18% | 6% | -17%
SMILES | HCMV inh | SARS PLpro yeast | Pf growth 48h | Sm TGR inh | Pf growth 96h | HCV inhibitor
CC(=O)c1ccc(S(=O)(=O)Nc2ccc(-c3cn4c(n3)SCC4)cc2)cc1 | -30 | -1% | 22% | -19% | 25% | ?
Cc1ccc(C)c(N2CCN(C(=O)c3cc(S(=O)(=O)N4CCCC4)c[nH]3)CC2)c1 | 19 | · | · | -4% | · | ·
CSc1ncc(Cl)c(C(=O)NCc2cccnc2)n1 | -13 | -1% | 37% | -14% | 32% | -4%
Cc1ccc(C)c(NC(=S)Nc2cccc3cnccc23)c1 | -34 | -2% | ? | ? | 9.3µM* | ?
COc1ccc(SCCN2CC[C@@H](NC(=O)OCc3ccccc3)CCC2=O)cc1 | -24 | -6% | ? | -12% | ? | ?
CCCN1C(=O)C(O)(CC(=O)c2ccc(C(C)C)cc2)c2ccccc21 (stereo not given) | -31 | · | · | 5% | · | ·
CN(CC(=O)Nc1ccc(F)cc1)CC(=O)N1CCCC1 | -5 | -5% | 13% | 12% | 7% | -16%
O=C(N1CCCCC1)N1CCN(C(c2ccccc2)c2ccccc2)CC1 | -12 | -12% | · | -4% | 8.3µM* | -24%
COc1ccc(C(=O)N2CCN(c3nc4ccccc4o3)CC2)cc1OC | ? | 4% | · | -25% | -12% | 11µM*
COc1ccc(C(=O)O)cc1F | 27 | 3% | 10% | 18% | -23% | 19%
COc1ccc(-c2cc(C(F)F)n3ncc(C(=O)Nc4ccc(C(=O)N5CCOCC5)cc4)c3n2)cc1 | -68* | 0% | ? | · | 44% | -13%
COc1ccc(Nc2ncnc3scc(-c4ccc(F)cc4)c23)cc1 | -35 | · | · | -1% | · | ·
COc1ccc(N2CCN(C(=O)CCc3c(C)nc4cc(-c5cccc(F)c5)nn4c3C)CC2)cc1 | -37 | · | · | -21% | · | ·
CCOC(=O)N/N=C(\C)c1ccc(OC(F)F)cc1OC(F)F | -8 | 4% | 0% | -1% | -9% | ?
CCn1nc(C)c(NC(=O)c2cnn3c(C(F)F)cc(-c4ccccc4)nc23)c1C | ? | -1% | ? | -11% | ? | 14µM*
Cc1ccccc1Nc1n[nH]c(C)c1[N+](=O)[O-] | 15 | -14% | 45% | 3% | 3.7µM* | 8%
Cc1cc(Br)ccc1NC(=O)CN1CCN(c2ccccn2)CC1 | 0 | 2% | -12% | -2% | -17% | 0%
CNCCOc1ccccc1OC(C)C | -9 | 0% | -4% | ? | 10µM* | 3%
Cc1cc(C)cc(NC(=O)Cn2c(C(F)(F)F)nc3ccccc32)c1 | -4 | · | · | 9% | · | ·
CC12CC(NC(=O)N1c1ccc(C(=O)N3CCN(c4ccc(F)cc4)CC3)cc1)c1ccccc1O2 (stereo not given) | -17 | 6% | ? | -2% | · | -12%
